# Out of some 5,500 compounds screened, about 2,000 (36%) were called active. Not shown: some 18% with an inconclusive outcome. Some of the results follow. A number with no mark means an inactive call. Rule as the data show it: active = normalized growth mostly below about 0.91 (no sharp cut-off); inconclusive = no clear call, values can overlap the other calls; inactive = mostly above about 0.92.
# Assay: chemical genetic growth profiling, strain panel (AID 1159580);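 also: tested at 20 µM; growth read once vehicle control cultures reached saturation at 30 °C; 1 = growth at the plate median or of vehicle wells; lower values mean less growth of the strain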
# Settings: growth OD
# [1] = S. cerevisiae deletion strains, locus YDL101C, strain DUN1, hits give low values
# [2] = S. cerevisiae deletion strains, locus YHR030C, strain SLT2, hits give low values
# [3] = S. cerevisiae deletion strains, locus YAR019C, strain CDC15, hits give low values
# [4] = S. cerevisiae deletion strains, locus YBL105C, strain PKC1, hits give low values
# [5] = S. cerevisiae deletion strains, locus YBR135W, strain CKS1, hits give low values
# [6] = S. cerevisiae deletion strains, locus YBR136W, strain MEC1, hits give low values
# [7] = S. cerevisiae deletion strains, locus YBR160W, strain CDC28, hits give low values
# [8] = S. cerevisiae deletion strains, locus YDL017W, strain CDC7, hits give low values
# [9] = S. cerevisiae deletion strains, locus YDL108W, strain KIN28, hits give low values
# [10] = S. cerevisiae deletion strains, locus YDL132W, strain cdc53, hits give low values
# [11] = S. cerevisiae deletion strains, locus YDL214C, strain PRR2, hits give low values
# [12] = S. cerevisiae deletion strains, locus YDR052C, strain DBF4, hits give low values
# [13] = S. cerevisiae deletion strains, locus YDR226W, strain ADK1, hits give low values
# [14] = S. cerevisiae deletion strains, locus YDR477W, strain SNF1, hits give low values
# [15] = S. cerevisiae deletion strains, locus YER123W, strain YCK3, hits give low values
# [16] = S. cerevisiae deletion strains, locus YER133W, strain GLC7, hits give low values
# [17] = S. cerevisiae deletion strains, locus YFL009W, strain cdc4, hits give low values
# [18] = S. cerevisiae deletion strains, locus YFL029C, strain CAK1, hits give low values
# [19] = S. cerevisiae deletion strains, locus YFR003C, strain YPI1, hits give low values
# [20] = S. cerevisiae deletion strains, locus YFR019W, strain FAB1, hits give low values
# [21] = S. cerevisiae deletion strains, locus YFR028C, strain CDC14, hits give low values
# [22] = S. cerevisiae deletion strains, locus YGR040W, strain KSS1, hits give low values
# [23] = S. cerevisiae deletion strains, locus YGR052W, strain FMP48, hits give low values
# [24] = S. cerevisiae deletion strains, locus YGR092W, strain DBF2, hits give low values
# [25] = S. cerevisiae deletion strains, locus YHR079C, strain IRE1, hits give low values
# [26] = S. cerevisiae deletion strains, locus YHR082C, strain KSP1, hits give low values
# [27] = S. cerevisiae deletion strains, locus YHR205W, strain SCH9, hits give low values
# [28] = S. cerevisiae deletion strains, locus YJL095W, strain BCK1, hits give low values
# [29] = S. cerevisiae deletion strains, locus YJL128C, strain PBS2, hits give low values
# [30] = S. cerevisiae deletion strains, locus YJL157C, strain FAR1, hits give low values
# [31] = S. cerevisiae deletion strains, locus YJR016C, strain ILV3, hits give low values
# [32] = S. cerevisiae deletion strains, locus YJR066W, strain TOR1 (second series), hits give low values
# [33] = S. cerevisiae deletion strains, locus YJR066W, strain TOR1, hits give low values
# [34] = S. cerevisiae deletion strains, locus YKL048C, strain ELM1, hits give low values
# [35] = S. cerevisiae deletion strains, locus YKL067W, strain YNK1, hits give low values
# [36] = S. cerevisiae deletion strains, locus YKL101W, strain HSL1, hits give low values
# [37] = S. cerevisiae deletion strains, locus YKL193C, strain SDS22, hits give low values
# [38] = S. cerevisiae deletion strains, locus YKL203C, strain TOR2, hits give low values
# [39] = S. cerevisiae deletion strains, locus YLR113W, strain HOG1, hits give low values
# [40] = S. cerevisiae deletion strains, locus YLR133W, strain CKI1, hits give low values
# [41] = S. cerevisiae deletion strains, locus YLR403W, strain SFP1, hits give low values
# [42] = S. cerevisiae deletion strains, locus YML070W, strain DAK1, hits give low values
# [43] = S. cerevisiae deletion strains, locus YMR205C, strain PFK2 (second series), hits give low values
# [44] = S. cerevisiae deletion strains, locus YNL006W, strain LST8, hits give low values
# [45] = S. cerevisiae deletion strains, locus YNL020C, strain ARK1, hits give low values
# [46] = S. cerevisiae deletion strains, locus YNL161W, strain CBK1, hits give low values
# [47] = S. cerevisiae deletion strains, locus YNL183C, strain NPR1, hits give low values
# [48] = S. cerevisiae deletion strains, locus YNL207W, strain RIO2, hits give low values
# [49] = S. cerevisiae deletion strains, locus YNL222W, strain SSU72, hits give low values
# [50] = S. cerevisiae deletion strains, locus YNL307C, strain MCK1 (second series), hits give low values
# [51] = S. cerevisiae deletion strains, locus YOL136C, strain PFK27, hits give low values
# [52] = S. cerevisiae deletion strains, locus YOR061W, strain CKA2, hits give low values
# [53] = S. cerevisiae deletion strains, locus YOR119C, strain RIO1, hits give low values
# [54] = S. cerevisiae deletion strains, locus YOR231W, strain MKK1, hits give low values
# [55] = S. cerevisiae deletion strains, locus YOR329C, strain SCD5, hits give low values
# [56] = S. cerevisiae deletion strains, locus YPL031C, strain PHO85, hits give low values
# [57] = S. cerevisiae deletion strains, locus YPL153C, strain RAD53, hits give low values
# [58] = S. cerevisiae deletion strains, locus YPL204W, strain HRR25, hits give low values
# [59] = S. cerevisiae deletion strains, locus YPL209C, strain IPL1, hits give low values
# [60] = S. cerevisiae deletion strains, locus YPL256C, strain CLN2, hits give low values
# [61] = S. cerevisiae deletion strains, locus YPR025C, strain CCL1, hits give low values
# [62] = S. cerevisiae deletion strains, locus YPR106W, strain ISR1, hits give low values
# [63] = S. cerevisiae deletion strains, locus YPR111W, strain DBF20, hits give low values
# [64] = S. cerevisiae deletion strains, strain NNK1, hits give low values
# [65] = S. cerevisiae deletion strains, strain TSCII, hits give low values
structure (smiles),measurement,setting,value
CC(C)(C)S(=O)(=O)/C(C#N)=C/N1CCCCC1,normalized growth,"S. cerevisiae deletion strains, locus YBR229C, strain ROT2, hits give low values",1.02
same,normalized growth,[1],0.989
same,normalized growth,"S. cerevisiae deletion strains, locus YDR150W, strain NUM1, hits give low values",0.995
same,normalized growth,"S. cerevisiae deletion strains, locus YEL061C, strain CIN8, hits give low values",1.05
same,normalized growth,"S. cerevisiae deletion strains, locus YGR078C, strain PAC10, hits give low values",0.993
same,normalized growth,[2],1.02
same,normalized growth,"S. cerevisiae deletion strains, locus YHR087W, strain rtc3, hits give low values",0.992
same,normalized growth,"S. cerevisiae deletion strains, locus YJL187C, strain SWE1, hits give low values",0.986
same,normalized growth,"S. cerevisiae deletion strains, locus YJR043C, strain POL32, hits give low values",0.983
same,normalized growth,"S. cerevisiae deletion strains, locus YJR075W, strain HOC1, hits give low values",1.02
same,normalized growth,"S. cerevisiae deletion strains, locus YLR039C, strain RIC1, hits give low values",1.02
same,normalized growth,"S. cerevisiae deletion strains, locus YLR058C, strain SHM2 (second series), hits give low values",1.01
same,normalized growth,"S. cerevisiae deletion strains, locus YLR085C, strain ARP6, hits give low values",1.04
same,normalized growth,"S. cerevisiae deletion strains, locus YLR262C, strain YPT6, hits give low values",1.03
same,normalized growth,"S. cerevisiae deletion strains, locus YML094W, strain GIM5, hits give low values",1.02
same,normalized growth,"S. cerevisiae deletion strains, locus YMR219W, strain ESC1, hits give low values",1.02
same,normalized growth,"S. cerevisiae deletion strains, locus YMR263W, strain SAP30, hits give low values",1
same,normalized growth,"S. cerevisiae deletion strains, locus YNL128W, strain TEP1, hits give low values",1
same,normalized growth,"S. cerevisiae deletion strains, locus YNL153C, strain GIM3, hits give low values",1
same,normalized growth,"S. cerevisiae deletion strains, locus YNL298W, strain CLA4 (second series), hits give low values",1.02
same,normalized growth,"S. cerevisiae deletion strains, locus YNL322C, strain KRE1, hits give low values",1.02
same,normalized growth,"S. cerevisiae deletion strains, locus YNR030W, strain Alg12, hits give low values",1.02
same,normalized growth,"S. cerevisiae deletion strains, locus YPL055C, strain LGE1, hits give low values",0.963
same,normalized growth,"S. cerevisiae deletion strains, locus YPL241C, strain CIN2, hits give low values",1.02
same,normalized growth,"S. cerevisiae deletion strains, locus YPR135W, strain CTF4, hits give low values",0.988
same,normalized growth,"S. cerevisiae strains, strain wild type, hits give low values",1.01
FC(F)(F)c1cccc(-n2c(CSCc3cccc4ccccc34)n[nH]c2=S)c1,normalized growth,[3],0.986
same,normalized growth,[4],1
same,normalized growth,[5],0.996
same,normalized growth,[6],1
same,normalized growth,[7],0.986
same,normalized growth,[8],0.993
same,normalized growth,"S. cerevisiae deletion strains, locus YDL028C, strain MPS1, hits give low values",0.985
same,normalized growth,[1],0.989
same,normalized growth,[9],0.998
same,normalized growth,[10],0.988
same,normalized growth,[11],0.993
same,normalized growth,[12],1
same,normalized growth,"S. cerevisiae deletion strains, locus YDR054C, strain cdc34, hits give low values",0.992
same,normalized growth,[13],0.986
same,normalized growth,[14],0.976
same,normalized growth,[15],0.958
same,normalized growth,[16],0.969
same,normalized growth,[17],0.978
same,normalized growth,[18],0.993
same,normalized growth,[19],1
same,normalized growth,[20],1.01
same,normalized growth,[21],0.994
same,normalized growth,[22],0.991
same,normalized growth,[23],1.08
same,normalized growth,[24],0.952
same,normalized growth,[2],1.12
same,normalized growth,[25],1.1
same,normalized growth,[26],1.09
same,normalized growth,[27],1.01
same,normalized growth,"S. cerevisiae deletion strains, locus YIL147C, strain SLN1, hits give low values",0.999
same,normalized growth,[28],1.06
same,normalized growth,[29],0.979
same,normalized growth,[30],0.966
same,normalized growth,[31],0.993
same,normalized growth,[32],0.936
same,normalized growth,[33],1.09
same,normalized growth,[34],1
same,normalized growth,[35],0.989
same,normalized growth,[36],0.986
same,normalized growth,[37],0.99
same,normalized growth,[38],1.06
same,normalized growth,[39],1.07
same,normalized growth,[40],1
same,normalized growth,[41],0.973
same,normalized growth,[42],0.993
same,normalized growth,"S. cerevisiae deletion strains, locus YMR001C, strain CDC5, hits give low values",0.992
same,normalized growth,[43],1
same,normalized growth,"S. cerevisiae deletion strains, locus YMR277W, strain FCP1, hits give low values",0.976
same,normalized growth,[44],0.984
same,normalized growth,[45],1
same,normalized growth,[46],0.998
same,normalized growth,[47],1.13
same,normalized growth,[48],0.989
same,normalized growth,[49],0.997
same,normalized growth,[50],1
same,normalized growth,"S. cerevisiae deletion strains, locus YOL078W, strain AVO1, hits give low values",0.99
same,normalized growth,[51],0.991
same,normalized growth,[52],0.977
same,normalized growth,[53],1.02
same,normalized growth,[54],1.09
same,normalized growth,[55],0.993
same,normalized growth,[56],0.977
same,normalized growth,[57],0.962
same,normalized growth,[58],0.967
same,normalized growth,[59],0.99
same,normalized growth,[60],1.1
same,normalized growth,[61],0.992
same,normalized growth,[62],0.981
same,normalized growth,[63],0.993
same,normalized growth,[64],1.01
same,normalized growth,[65],0.995
O=c1c2ccccc2[nH]c(=S)n1-c1cccc(C(F)(F)F)c1,normalized growth,[3],0.927
same,normalized growth,[4],0.811 (active)
same,normalized growth,[5],0.792 (active)
same,normalized growth,[6],0.774 (active)
same,normalized growth,[7],0.923
same,normalized growth,[8],0.846 (active)
same,normalized growth,[1],0.954
same,normalized growth,[9],0.565 (active)
same,normalized growth,[10],0.944
same,normalized growth,[11],0.908
same,normalized growth,[12],0.885 (active)
same,normalized growth,[13],0.956
same,normalized growth,[14],0.427 (active)
same,normalized growth,[15],0.899
same,normalized growth,[16],0.343 (active)
same,normalized growth,[17],0.95
same,normalized growth,[18],0.633 (active)
same,normalized growth,[19],0.917
same,normalized growth,[20],0.97
same,normalized growth,[21],0.949
same,normalized growth,[22],0.513 (active)
same,normalized growth,[23],0.914
same,normalized growth,[24],0.874
same,normalized growth,[2],0.334 (active)
same,normalized growth,[25],0.837
same,normalized growth,[26],0.832
same,normalized growth,[27],0.748
same,normalized growth,[28],0.182 (active)
same,normalized growth,[29],0.957
same,normalized growth,[30],0.925
same,normalized growth,[31],0.717 (active)
same,normalized growth,[32],0.892
same,normalized growth,[33],0.799
same,normalized growth,[34],0.862
same,normalized growth,[35],0.927
same,normalized growth,[36],0.865
same,normalized growth,[37],0.917
same,normalized growth,[38],0.352 (active)
same,normalized growth,[39],0.912
same,normalized growth,[40],0.895
same,normalized growth,[41],0.459 (active)
same,normalized growth,[42],0.926
same,normalized growth,[43],0.894
same,normalized growth,[44],0.965
same,normalized growth,[45],0.886
same,normalized growth,[46],0.929
same,normalized growth,[47],0.852
same,normalized growth,[48],0.943
same,normalized growth,[49],0.944
same,normalized growth,[50],0.884
same,normalized growth,[51],0.93
same,normalized growth,[52],0.833
same,normalized growth,[53],0.347 (active)
same,normalized growth,[54],0.872
same,normalized growth,[55],0.948
same,normalized growth,[56],0.589 (active)
same,normalized growth,[57],0.646 (active)
same,normalized growth,[58],0.719
same,normalized growth,[59],0.95
same,normalized growth,[60],0.824 (active)
same,normalized growth,[61],0.946
same,normalized growth,[62],0.948
same,normalized growth,[63],0.962
same,normalized growth,[64],0.961
same,normalized growth,[65],0.889

# Source: PubChem BioAssay AID1159580 (chemical genetic matrix, 2015)
